According to PubChem BioAssay (NCATS):
“And” between values parts separate entries of the source, which are not always exact repeats. Equal values may be shown once. Inconclusive results are not listed. Some structures have more than one record in an assay (separate samples or runs), and their calls can disagree. A number with no mark means an inactive call. The call rests on the fitted dose curve; in most records, active means well fitted inhibition curve with a large enough effect; inconclusive means small, poorly fitted or top-dose-only effect; inactive means flat fitted curve, though single readings scatter. Where a SMILES comes first, the peptide text is derived from it. Bridges are numbered along the chain shown (N, C = ends). [ ]: non-standard residue; d: D form. The star is where a group is joined. X2 = CC[C@H](C)CCCCC(=O)*; Dab = NCC[C@H](N)C(=O)O

assay: Drug repurposing screens with cells derived from glioblastoma tumor samples (AID 1345199); settings: GBM patient neurospheres viability, ATP luminescence, 48 h; at 45.9 µM (top of the series); tumour line D; further: nearly all actives have a fitted effect of over 40% in size
In short: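 Four patient lines of CD133+ GBM neurospheres were screened at several concentrations; hits were retested in those lines plus three slower-growing GBM lines, using 48-hour treatment and ATP-based viability.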
On the % scale 0 is the no-effect control and ±100 the full control effect.

SMILES	activity, negative = cell killing
CC(C(=O)O)c1ccc(C2CCCCC2)c2ccccc12 (configuration not stated)	-15.4%
CCN1CCCC1CNC(=O)c1cc(S(=O)(=O)CC)ccc1OC (configuration not stated)	-0.732% and -9.3%
O=C(O)c1cc2ccccc2c(Cc2c(O)c(C(=O)O)cc3ccccc23)c1O	-18.5%
O=C1C(c2[nH]c3ccc(S(=O)(=O)O)cc3c2O)=Nc2ccc(S(=O)(=O)O)cc21	-5.52% and -3.79% and -6.7%

same assay, conditions: GBM patient neurospheres viability, ATP luminescence, 48 h; at 46 µM (top of the series); tumour line A

SMILES	activity, negative = cell killing
CN1CC(O)c2cc(N=NC(N)=O)c(O)cc21 (configuration not stated)	-26.7%
CCN(CC)CCOC(=O)c1ccc(N)cc1Cl	-27.9%
COCC1=C(C(=O)OC(C)OC(=O)OC(C)C)N2C(=O)[C@@H](NC(=O)/C(=N\OC)c3csc(N)n3)[C@H]2SC1 (some centres not stated)	-24.7%
CCCN(CC)C(CC)C(=O)Nc1c(C)cccc1C (configuration not stated)	-28.6%
O=C(Cn1cnnn1)N[C@@H]1C(=O)N2C(C(=O)O)=C(CSc3nncs3)CS[C@H]12	-29.3%
C=C1CC2C3CCC4=CC(=O)C=C[C@]4(C)[C@@]3(F)[C@@H](O)C[C@]2(C)[C@@]1(O)C(=O)COC(C)=O (some centres not stated)	-20%
O=C1O[C@H]2[C@H](O)[C@@H]1OC(O)[C@H]2O (some centres not stated)	-25.4%
CCCCCCCCCCCCCCCCCC(=O)[O][Al]	-12.4%
CCC(=O)O	-7.77%
COc1cc2c(c(OC)c1OC)-c1c(cc3c(c1OC)OCO3)C[C@@H](C)[C@](C)(O)C2	-25%
C[C@H]1C[C@@H]2[C@H]([C@@H](O)C[C@@]3(C)[C@H]2CC[C@]3(O)C(=O)COC(=O)CCC(=O)O)[C@@]2(C)C=CC(=O)C=C12	-16.8%
CC(=O)OCC(=O)[C@@]1(O)[C@H](C)C[C@H]2[C@@H]3C[C@H](F)C4=CC(=O)C=C[C@]4(C)[C@H]3[C@@H](O)C[C@@]21C	-12.7%
CCCCC(=O)O	-15.7%
CS(=O)(=O)Nc1cc2occ(NC=O)c(=O)c2cc1Oc1ccccc1	-16.3%
OCC(O)COc1ccc(Cl)cc1 (configuration not stated)	-5.56%
O=C1O[C@@H]2[C@@H](O)[C@H](O)O[C@@H]2[C@H]1O	-28.6%
NCCCC[C@H](NC(=O)[C@@H]1CCCN1C(=O)[C@@H]1CSSC[C@H](N)C(=O)N[C@@H](Cc2ccccc2)C(=O)N[C@@H](Cc2ccccc2)C(=O)N[C@@H](CCC(N)=O)C(=O)N[C@@H](CC(N)=O)C(=O)N1)C(=O)NCC(N)=O	-29.5%
CCN1CCCC1CNC(=O)c1cc(S(=O)(=O)CC)ccc1OC (configuration not stated)	-20%
O=C(O)c1cc2ccccc2c(Cc2c(O)c(C(=O)O)cc3ccccc23)c1O	-27.5%
O=C1C(c2[nH]c3ccc(S(=O)(=O)O)cc3c2O)=Nc2ccc(S(=O)(=O)O)cc21	-11.9%

same assay, conditions: GBM patient neurospheres viability, ATP luminescence, 48 h; at 46.1 µM (top of the series); tumour line C

SMILES	activity, negative = cell killing
CCCCCCCCCCCCCCCC(=O)OC/C=C(C)/C=C/C=C(C)/C=C/C1=C(C)CCCC1(C)C	0.655%
CN1CC(O)c2cc(N=NC(N)=O)c(O)cc21 (configuration not stated)	26.2%
CCN(CC)CCOC(=O)c1ccc(N)cc1Cl	-6%
O=S(O)CO	-1.44%
COCC1=C(C(=O)OC(C)OC(=O)OC(C)C)N2C(=O)[C@@H](NC(=O)/C(=N\OC)c3csc(N)n3)[C@H]2SC1 (some centres not stated)	0.117% and 4.67%
CCOC(=O)Cc1cccc(-c2cc(CCCCCCc3ccc(O[C@H]4O[C@H](COC(C)=O)[C@@H](OC(C)=O)[C@H](OC(C)=O)[C@@H]4OC(C)=O)c(-c4cccc(CC(=O)OCC)c4)c3)ccc2O[C@H]2O[C@H](COC(C)=O)[C@@H](OC(C)=O)[C@H](OC(C)=O)[C@@H]2OC(C)=O)c1	18%
Nc1ncnc(Nc2ccc(Cl)cc2)n1	-9.25%
CCCN(CC)C(CC)C(=O)Nc1c(C)cccc1C (configuration not stated)	-9.76%
C/C(=C(\CCOC(=O)c1ccccc1)SS/C(CCOC(=O)c1ccccc1)=C(/C)N(C=O)Cc1cnc(C)nc1N)N(C=O)Cc1cnc(C)nc1N	-22.5%
CC(=O)O[C@H]1CC[C@@]2(C)C(=CC[C@@H]3[C@@H]2CC[C@]2(C)C(c4cccnc4)=CC[C@@H]32)C1	-13.1%
O=C(Cn1cnnn1)N[C@@H]1C(=O)N2C(C(=O)O)=C(CSc3nncs3)CS[C@H]12	1.48% and -8.58%
C=C1CC2C3CCC4=CC(=O)C=C[C@]4(C)[C@@]3(F)[C@@H](O)C[C@]2(C)[C@@]1(O)C(=O)COC(C)=O (some centres not stated)	-4.46%
O=C1O[C@H]2[C@H](O)[C@@H]1OC(O)[C@H]2O (some centres not stated)	16.3%
CCCCCCCCCCCCCCCCCC(=O)[O][Al]	-6.43%
CCC(=O)O	7.14%
CCCCCCCC(=O)CC[C@@H]1[C@@H](C/C=C\CCCC(=O)OC(C)C)[C@@H](O)C[C@H]1O	-21.1%
COc1cc2c(c(OC)c1OC)-c1c(cc3c(c1OC)OCO3)C[C@@H](C)[C@](C)(O)C2	-33.4% and -14.4%
CC(=O)[C@@]1(O)CC[C@H]2[C@@H]3C=C(Cl)C4=CC(=O)CC[C@]4(C)[C@H]3CC[C@@]21C	-23.8%
C[C@H]1C[C@@H]2[C@H]([C@@H](O)C[C@@]3(C)[C@H]2CC[C@]3(O)C(=O)COC(=O)CCC(=O)O)[C@@]2(C)C=CC(=O)C=C12	-3.84%

SMILES	activity, negative = cell killing
CCC(=O)Oc1ccc2c(c1)CC[C@@H]1[C@@H]2CC[C@]2(C)[C@@H](OC(=O)CC)CC[C@@H]12	-12.6%
CC(=O)OCC(=O)[C@@]1(O)[C@H](C)C[C@H]2[C@@H]3C[C@H](F)C4=CC(=O)C=C[C@]4(C)[C@H]3[C@@H](O)C[C@@]21C	13.2%
CCCCC(=O)O	-7.54% and 1.54%
CN=C(NC)NCc1ccccc1	-3.39%
Cc1cc(Nc2ccccc2C(=O)O)ccc1Cl	-18%
C/C=C(/CC[C@@H](C)[C@H]1CC[C@H]2C3=CC[C@H]4[C@H](C)[C@@H](O)CC[C@]4(C)[C@H]3CC[C@]12C)C(C)C	9.21%
CS(=O)(=O)Nc1cc2occ(NC=O)c(=O)c2cc1Oc1ccccc1	0.0891%
OCC(O)COc1ccc(Cl)cc1 (configuration not stated)	-6.48%
O=C1O[C@@H]2[C@@H](O)[C@H](O)O[C@@H]2[C@H]1O	-14%
CC(C)(S)C(=O)N[C@@H](CS)C(=O)O	-15.9% and -10.8%
CC(=O)O[C@H]1C[C@@H]2CC[C@@H]3[C@H](CC[C@@]4(C)[C@H]3C[C@H](N3CC[N+](C)(C)CC3)[C@@H]4OC(C)=O)[C@@]2(C)C[C@@H]1N1CC[N+](C)(C)CC1	2.56%
O=C[C@H](O)[C@@H](O)[C@H](O)[C@H](O)CO	7.35%
NCCC[C@H](N)C(=O)O	-18.4%
NCCCC[C@H](NC(=O)[C@@H]1CCCN1C(=O)[C@@H]1CSSC[C@H](N)C(=O)N[C@@H](Cc2ccccc2)C(=O)N[C@@H](Cc2ccccc2)C(=O)N[C@@H](CCC(N)=O)C(=O)N[C@@H](CC(N)=O)C(=O)N1)C(=O)NCC(N)=O	-22.2%
CC[C@H](C)CCCCC(=O)N[C@@H](CCN)C(=O)N[C@H](C(=O)N[C@@H](CCN)C(=O)N[C@H]1CCNC(=O)[C@H]([C@@H](C)O)NC(=O)[C@H](CCN)NC(=O)[C@H](CCN)NC(=O)[C@H](CC(C)C)NC(=O)[C@@H](CC(C)C)NC(=O)[C@H](CCN)NC1=O)[C@@H](C)O (X2-[Dab]T[Dab][Dab][Dab][dL]L[Dab][Dab]T; lactam 4-C)	-10.4%
CC(C(=O)O)c1ccc(C2CCCCC2)c2ccccc12 (configuration not stated)	-7.75%
CCN1CCCC1CNC(=O)c1cc(S(=O)(=O)CC)ccc1OC (configuration not stated)	11.5% and 15.2%
O=C(O)c1cc2ccccc2c(Cc2c(O)c(C(=O)O)cc3ccccc23)c1O	-1.97%
O=C1C(c2[nH]c3ccc(S(=O)(=O)O)cc3c2O)=Nc2ccc(S(=O)(=O)O)cc21	2.85% and 2.31% and 15%
